Experimental data published in ChEMBL document CHEMBL4513136, “CO-ADD screening of CSIC (Spain) compounds”.
Entries with a potency or affinity are not part of this list.

How the values were obtained:
Klebsiella pneumoniae = conditions: Concentration 32 ug.mL-1; ASSAY_TEST Inhibition of Bacterial Growth; detection method Absorption (OD600); MEDIA CAMHB; plate type 384well; NBS; CORNING #3640; time 18 hr
Candida albicans = conditions: 32 ug/mL
Cryptococcus neoformans = conditions: Concentration 32 ug.mL-1; ASSAY_TEST Inhibition of Fungal Growth; detection method Resazurin; Absorption (OD600-OD570); plate type 384well; NBS; CORNING #3640

| Structure (SMILES) | Inhibition (Klebsiella pneumoniae) | Inhibition (Candida albicans) | Inhibition (Cryptococcus neoformans) |
| --- | --- | --- | --- |
| O=C(CCc1ccc(O)cc1O)c1cc(O)ccc1O | 10.96% | 3.81% | -52.63% |
| COc1ccc(OC)c(CC(=O)Nc2cc(OC)ccc2OC)c1 | 5.13% | 6.79% | -78.53% |
| COc1ccc(OC)c(-c2cn(-c3ccc(OC)c(OC)c3)nn2)c1 | -16.63% | 10.9% | -110.55% |
| O=C(/C=C/c1ccccc1O)c1cc(O)c(O)cc1O | 21.23% | 6.47% | -81.74% |
| Oc1ccc(-n2cc(-c3cc(O)ccc3O)nn2)cc1 | 10.3% | 1.72% | -19.32% |
| COc1ccc(OC)c(C(=O)/C=C/c2ccc(O)cc2)c1 | -6.02% | 2.83% | -65.46% |
| COc1ccc(NC(=O)Cc2cc(OC)ccc2OC)cc1 | 9.76% | 1.24% | -67.4% |
| COc1ccc(OC)c(C(=O)CCc2ccc(O)cc2)c1 | 3.34% | 1.55% | -66.83% |
| O=C(Cc1cc(O)ccc1O)Nc1ccc(O)cc1O | 6.35% | 4.45% | -73.31% |
| O=C(OCc1ccccc1)N1C(=O)C(c2ccccc2NC(=O)C(F)(F)F)=C(O)C1Cc1ccccc1 (stereo not drawn) | 7.86% | 0.9% | -95.18% |
| COc1ccc(OC)c(C(=O)/C=C/c2c[nH]c3ccc(OC)cc23)c1 | 2.62% | 3.54% | -74.27% |
| COc1ccc(OC)c(C(=O)CCc2ccccc2O)c1 | 4.74% | 4.16% | -73.15% |
| O=C(Nc1ccc(O)cc1O)Nc1cc(O)ccc1O | 9.23% | -2.25% | 15.83% |
| COc1ccc(CN2C(=O)C(C)C2(Cc2cn(C(=O)OC(C)(C)C)c3ccccc23)C(=O)OC(C)(C)C)cc1 (stereo not drawn) | 15.95% | 7.68% | -81.49% |
| COc1ccc(OC)c(NC(=O)Nc2ccc(OC)cc2OC)c1 | 6.68% | -0.5% | -79.12% |
| COc1ccc(OC)c(C(=O)/C=C/c2ccccc2O)c1 | -4.68% | 16.8% | -71.16% |
| Oc1ccc(O)c(-c2cn(-c3ccc(O)c(O)c3)nn2)c1 | -0.99% | 3.17% | -118.29% |
| O=C(/C=C/c1c[nH]c2ccc(O)cc12)c1cc(O)ccc1O | 6.02% | 4.1% | -105.31% |
| O=C(Cc1cc(O)ccc1O)Nc1ccc(O)cc1 | 12.9% | 2.83% | -32.05% |
| COc1ccccc1/C=C/C(=O)c1cc(OC)c(OC)cc1OC | 12.89% | 3.46% | -68.54% |
| COc1ccc(C(=O)/C=C/c2ccc(OC)cc2OC)cc1 | -4.58% | 9.33% | -93.49% |
| COc1ccc(OC)c(CC(=O)Nc2ccc(OC)cc2OC)c1 | 9.85% | 16.6% | -87.08% |
| CC1C(=O)N(Cc2ccc(OCCN3CCOCC3)cc2)C1(Cc1ccccc1)C(=O)O (stereo not drawn) | 2.32% | 1.79% | -59.46% |
| O=C(Cc1cc(O)ccc1O)Nc1cc(O)ccc1O | 9.18% | 0.34% | -2.68% |
| COC(=O)c1c(C(Cc2ccccc2)NC(=O)OCc2ccccc2)[nH]c2ccccc12 (stereo not drawn) | 2.35% | 0.58% | -63.52% |
| COC(=O)C1(Cc2ccc(OCc3c(Cl)cccc3Cl)cc2)C(C)C(=O)N1Cc1ccc(OC)cc1 (stereo not drawn) | 5.7% | 7.8% | -62.93% |
